PubChem BioAssay (EPA / NIEHS)
Results filed as inconclusive are left out. The source made the active and inactive calls. The calls were made as follows: active = hit-call score of the fitted dose curve at least 0.9, where 1 is the maximum; inconclusive = response in the unintended direction; inactive = score below 0.9.

Read-out: Cytochrome P450 3A4 (Homo sapiens) (UniProt P08684)
Assay: CLD_CYP3A4_24hr: CellzDirect (CLD) Gene Expression Assay for xenobiotic metabolism (CYP3A4) at 24 hours (AID 2283689)
Procedure: CLD_24hr is a cell-based, multiplexed-readout assay that uses hepatocyte, a human liver primary cell, with measurements taken at 24 hours after chemical dosing in a 96-well plate.CLD_CYP3A4_24hr is one of 16 assay component(s) measured or calculated from the CLD_24hr assay. It is designed to make measurements of mRNA induction, a form of inducible reporter, as detected with chemiluminescence signals by Quantitative Nuclease Protection Assay (qNPA) technology.Data from the assay component CLD_CYP3A4_24hr was analyzed at the endpoint, CLD_CYP3A4_24hr, in the positive analysis fitting direction relative to DMSO as the negative control and baseline of activity. Using a type of inducible reporter, gain-of-signal activity can be used to understand changes in the reporter gene as they relate to the gene CYP3A4. Furthermore, this assay endpoint can be referred to as a primary readout. To generalize the intended target to other relatable targets, this assay endpoint is annotated to the cyp intended target family, where subfamily is xenobiotic metabolism.
Human hepatocyte cultures were treated daily for two consecutive days with fresh dosing solutions containing appropriate concentrations of the 320 ToxCast chemicals (chemical identities were blinded to CellzDirect and other ToxCast collaborators), vehicle control (0.2% DMSO), and positive control inducers as summarized in Table 1. Due to the large number of treatment groups and chemicals examined, the ToxCast chemicals were divided into two groups (spanning two independent cultures of hepatocytes from separate donor preparations (Hu778: ToxCast plates 1 and 2; Hu776: ToxCast plates 3 and 4). Each preparation of human hepatocyte cultures was treated with respective vehicle control, medium only control, set of six positive controls/reference chemicals for the five hepatic receptor pathways, and a subset of eight of the ToxCast chemicals (indoxacarb, pyrithiobac-sodium, norflurazon, cyhalofop-butyl, methomyl, thiram, acetochlor, and propiconazole). These replicate data, coupled with internal replicates designed within the blinded ToxCast chemical library, provided additional data to evaluate interindividual differences between hepatocyte preparations and their potential impact on chemical profiles.Cell morphology and integrity were evaluated using phase-contrast microscopy as an indicator of hepatocyte cell health (Tyson & Green, 1987). Cultures for each treatment group (i.e., media, vehicle [0.2% DMSO], positive control inducers [multiple concentrations], and the ToxCast chemicals [multiple concentrations]) were observed and cell morphology was assessed relative to vehicle control cultures at each harvest time point (0, 6, 24, or 48 h). […] Images were evaluated at the conclusion of the study to assess changes in cell integrity and account for the effects of chemical exposure on uncharacteristic changes in concentration-dependent gene expression profiles. The results from these determinations of apparent cytotoxicity were annotated (yes/no) alongside the corresponding qNPA data for reference.At the conclusion of each treatment period, hepatocyte cultures (96-well) were washed with 1 volume of HBSS, lysed by addition of 25 ul ArrayPlate lysis buffer (HTG, Tucson, AZ), and 70 ul/well of Denaturation Oil, denatured by incubation at 95C for 10 min, and frozen at approximately -70C until analysis by nuclease protection assay (qNPA) (Roberts et al., 2007). For qNPA analysis, cell lysates were thawed at 50C for approximately 30 min, qNPA probes were added, and samples were incubated at 95C for 10 min to begin the detection process by denaturing the target RNA, dissociating the duplexes and secondary structure hybridization. At the conclusion of the hybridization period, S1 nuclease reagent was added to each sample to digest all nonprotected nucleotides at 50C for 60-90 min. […]

Sequence of Cytochrome P450 3A4 (Homo sapiens) (P08684 whole entry, looked up): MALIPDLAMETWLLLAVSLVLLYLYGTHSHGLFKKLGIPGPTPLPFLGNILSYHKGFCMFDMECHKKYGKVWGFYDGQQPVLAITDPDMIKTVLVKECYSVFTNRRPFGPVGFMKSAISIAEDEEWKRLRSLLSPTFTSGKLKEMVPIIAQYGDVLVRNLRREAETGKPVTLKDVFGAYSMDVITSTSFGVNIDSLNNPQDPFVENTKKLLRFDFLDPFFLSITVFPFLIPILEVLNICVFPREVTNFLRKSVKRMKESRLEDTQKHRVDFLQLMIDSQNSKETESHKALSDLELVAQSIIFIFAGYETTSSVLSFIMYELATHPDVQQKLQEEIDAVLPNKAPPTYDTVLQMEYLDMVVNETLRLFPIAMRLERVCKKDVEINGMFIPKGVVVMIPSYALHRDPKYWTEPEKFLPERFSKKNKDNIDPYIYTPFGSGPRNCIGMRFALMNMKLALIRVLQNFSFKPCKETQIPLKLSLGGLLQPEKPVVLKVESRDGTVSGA

Row | SMILES | AC50 | outcome
1 | CCCOc1nn(C(=O)NS(=O)(=O)c2ccccc2C(=O)OC)c(=O)n1C | 9.43 µM (active) | –
2 | CCc1cnc(C2=NC(C)(C(C)C)C(=O)N2)c(C(=O)O)c1 (stereo not given) | – | inactive
3 | CSc1nc(NC(C)C)nc(NC(C)C)n1 | 3.97 µM (active) | –
4 | CN1COCN(Cc2cnc(Cl)s2)C1=N[N+](=O)[O-] | – | inactive
5 | CCCSP(=O)(OCC)SCCC | – | inactive
6 | Nc1c(Cl)cc([N+](=O)[O-])cc1Cl | – | inactive
7 | CCOP(=S)(OCC)SCCSCC | 20 µM (active) | –
8 | CCCCOC(=O)[C@@H](C)Oc1ccc(Oc2ccc(C#N)cc2F)cc1 | – | inactive
9 | Nc1nc(N)nc(NC2CC2)n1 | – | inactive
10 | FC(F)C(F)(F)OCC(Cn1cncn1)c1ccc(Cl)cc1Cl (stereo not given) | 0.949 µM (active) | –
11 | CCC(=NOC/C=C/Cl)C1=C(O)CC(C2CCOCC2)CC1=O (stereo not given) | – | inactive
12 | CCOP(=S)(OCC)Oc1ccc([N+](=O)[O-])cc1 | 5.25 µM (active) | –
13 | CC[C@H](C)[C@H]1O[C@]2(C=C[C@@H]1C)C[C@@H]1C[C@@H](C/C=C(\C)[C@@H](O[C@H]3C[C@H](OC)[C@@H](O[C@H]4C[C@H](OC)[C@@H](NC)[C@H](C)O4)[C@H](C)O3)[C@@H](C)/C=C/C=C3\CO[C@@H]4[C@H](O)C(C)=C[C@@H](C(=O)O1)[C@]34O)O2 | – | inactive
14 | CC(COc1ccc(Oc2ccccc2)cc1)Oc1ccccn1 (stereo not given) | 4.68 µM (active) | –
15 | CC1(C(=O)Nc2ccc(O)c(Cl)c2Cl)CCCCC1 | – | inactive
16 | CCCCSP(=O)(SCCCC)SCCCC | 1.9 µM (active) | –
17 | CC(C)[C@H](C(=O)O[C@H](C#N)c1cccc(Oc2ccccc2)c1)c1ccc(Cl)cc1 | – | inactive
18 | O=C(O)c1cc(Oc2ccc(C(F)(F)F)cc2Cl)ccc1[N+](=O)[O-] | – | inactive
19 | CN(C)C(=O)Nc1cccc(C(F)(F)F)c1 | 20 µM (active) | –
20 | N#CSCSC#N | – | inactive

Row | SMILES | AC50 | outcome
21 | CCc1cccc(CC)c1N(COC)C(=O)CCl | 15.7 µM (active) | –
22 | CCOP(=O)(OCC)Oc1cc(C)nc(C(C)C)n1 | – | inactive
23 | CCCSP(=O)(OCC)Oc1ccc(Br)cc1Cl (stereo not given) | 20 µM (active) | –
24 | CC(C)=CC1C(C(=O)OCN2C(=O)C3=C(CCCC3)C2=O)C1(C)C (stereo not given) | 4.28 µM (active) | –
25 | CC1=NNC(=O)N(/N=C/c2cccnc2)C1 | – | inactive
26 | CCNc1nc(Cl)nc(NC(C)(C)C#N)n1 | 4.74 µM (active) | –
27 | CCOC(=O)CC(SP(=O)(OC)OC)C(=O)OCC (stereo not given) | 20 µM (active) | –
28 | CCOP(=S)(Oc1cnc(C(C)(C)C)nc1)OC(C)C (stereo not given) | 0.464 µM (active) | –
29 | CNC(=O)Oc1cccc2c1OC(C)(C)O2 | 20 µM (active) | –
30 | CNC(=O)ON=C(C)SC | – | inactive
31 | COP(=O)(OC)SCn1c(=O)oc2cc(Cl)cnc21 | – | inactive
32 | O=[N+]([O-])c1cc(C(F)(F)F)c(Cl)c([N+](=O)[O-])c1Nc1ncc(C(F)(F)F)cc1Cl | – | inactive
33 | CCCOCC(=Nc1ccc(Cl)cc1C(F)(F)F)n1ccnc1 | 1.9 µM (active) | –
34 | CCCCN(CC)c1c([N+](=O)[O-])cc(C(F)(F)F)cc1[N+](=O)[O-] | 6.35 µM (active) | –
35 | C[Si](Cn1cncn1)(c1ccc(F)cc1)c1ccc(F)cc1 | 1.89 µM (active) | –
36 | CN(C)[C@@H]1C(=O)C(C(N)=O)=C(O)[C@@]2(O)C(=O)C3=C(O)c4c(O)cccc4[C@@](C)(O)[C@H]3[C@H](O)[C@@H]12 | – | inactive
37 | CCOP(=O)(SC(C)CC)N1CCSC1=O (stereo not given) | 13.4 µM (active) | –
38 | COP(=O)(NC(C)=O)SC (stereo not given) | – | inactive
39 | Cc1nn(-c2cc(NS(C)(=O)=O)c(Cl)cc2Cl)c(=O)n1C(F)F | 0.376 µM (active) | –
40 | CCOP(=S)(OCC)OC(Cl)C(Cl)(Cl)Cl (stereo not given) | 6.19 µM (active) | –
